For seven molecules, outcome results are on record in PubChem BioAssay AID1845225 (National Center for Advancing Translational Sciences (NCATS), 2023).

Records with an inconclusive call do not appear. Activity calls are given as the source filed them. Calls follow the shape of the dose curve; as a rule, active = well fitted curve in the direction sought with a large enough effect; inconclusive = small, poorly fitted or top-dose-only effect, or effect the other way, or another doubt; inactive = no such curve, though single readings can be large or run the other way.

The nature of this test: Confirmatory redox qHTS assay for identification of artifact compounds. As to conditions: Amplex Red/HRP redox cycling with DTT, fluorescence; series mostly up to 39 µM. From the text:
PI: Alexander Tropsha Ph.D. UNC Eshelman School of Pharmacy University of North Carolina, Chapel Hill, North Carolina Hits from high-throughput screening (HTS) of chemical libraries are often false positives due to their interference with the assay detection technology. In response to this problem, we generated the largest publicly available library of chemical liabilities and developed a free webtool to predict HTS artifacts, both of which are described herein. More specifically, we generated, curated, and integrated HTS datasets for thiol reactivity, redox activity, and luciferase (firefly and nano) activity. Using these curated datasets, we developed and validated several Quantitative Structure-Interference Relationship (QSIR) models to predict nuisance behavior. […] These models were employed for virtual profiling of the National Center for Advancing Translational Science's (NCATS) in-house library, and 256 compounds for each assay were selected for the experimental validation of nuisance behavior. The BA for these external predictions ranged from 58 to 78% for compounds within the applicability domains of the models. […] The models developed in this study, along with aggregation models previously developed by our group (SCAM Detective) were implemented in "Liability Predictor," an online tool which may be used as part of chemical library design or for triaging HTS hits. Both the models and the curated datasets are publicly available at https://liability.mml.unc.edu/.
PROTOCOL TABLE SEQUENCE No. (e.g., 1, 2, 3, etc.); […] (e.g., Cells, Incubation, Reagent, etc.); VALUE; DESCRIPTION. 1; Reagent; 3 uL; Amplex Red and HRP mixture. 2; Compounds and control; 16 nL; Kalypsis pin tool (Wako USA) equipped with a 1536-well pin head. 3; Incubation; 15 min. 4; Reagent; 1 uL; […]. 5; Incubation; 30 min. 6; Detection; Fluorescence, ViewLux microplate reader, 525 nm excitation, 598 nm emission. NOTES (numbers refer to Sequence numbers above) 1. 3 uL of a mixture containing Amplex Red (25 uM final concentration) and horseradish peroxidase (HRP; 250 mU/mL final concentration) in assay buffer (HBSS) was dispensed into all wells of a 1536-well assay plate (solid-bottom black plate; Greiner Bio One, Monroe, NC). 2. […] 3. 15 min. incubation at room temperature protected from light. 4. 1 uL of DTT (prepared fresh; final concentration 250 uM) was dispensed for a final assay volume of 4 uL. 5. Plates were centrifuged (121xg, 15 seconds) and incubated for 30 minutes at room temperature protected from light. 6. Samples were read for fluorescence (Ex/Em = 525(20)/598(25) nm) on a ViewLux CCD imager (PerkinElmer). Data were normalized to DMSO (0% activity) and DA3003 (10 uM final concentration; 100% activity) and the resulting percent inhibition data were fitted to a 4-parameter Hill equation using NCATS in-house software.
As for `Cn1c(=O)n(C)c2cc(CNCCc3ccccc3)ccc21`, the molecule was classed as inactive. Consider `CSc1nc(NC(C)C)nc(NC(C)C)n1`, for which the result was inactive.

For the molecule `CCOc1ccc(CCNC(=O)c2cc3ccccc3n2CCN2CCOCC2)cc1OCC`, the outcome was inactive.

With `Oc1cccc[c]1[Hg][Cl]`, the molecule was classed as inactive.

As for `CCCOC(=O)c1ccccc1C(=O)OCCC`, the molecule was classed as inactive. The entry for `Clc1ccc(C(Cl)(Cl)Cl)cc1Cl` is “inactive”. Regarding `Cc1ccc(C(C)C)c(OCC(=O)N2CCN(CCc3ccncc3)CC2)c1`, the call was inactive.
